Assay results: article PMC5540273 (PLoS ONE, 2017)
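Further: KINOMEscan kinase panel screen.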

These compounds were tested on T1, OSR1. Conditions: concentration: 1 μM, replicates: in singlicate; n = 1.
T1 construct: gene OXSR1
With `Cc1cccc(-c2nc(-c3ccc(S(C)(=O)=O)cc3)sc2-c2ccncc2)c1` the “%Inh” value was 0%.
In the case of `Nc1nc(-c2ccc3c(N)n[nH]c3c2)cc(N2CCCC2)n1` [GSK2227430], the “%Inh” value is reported as 7%.
For `NCC(NC(=O)c1cc(-c2cn[nH]c2)c(-c2ccnc3[nH]ccc23)s1)c1ccccc1.O=C(O)C(F)(F)F.O=C(O)C(F)(F)F` (centres unmarked) [GSK1325775], the “%Inh” value was 4%.
With `Cc1c(Cn2c(C)nn3c(=O)cc(N4CCOC(C)C4)nc23)cccc1C(F)(F)F` (centres unmarked) [GSK2344444] the “%Inh” value was 23%.
`O=C(Nc1cccc(-c2nn3ncccc3c2-c2ccnc(Nc3cccc(C(F)(F)F)c3)n2)c1)c1c(F)cccc1F` [GSK299495] was tested, and the “%Inh” value was 23%.
For `N#Cc1c(N2CCOCC2)sc(-c2ccn[nH]2)c1-c1ccc(Cl)cc1`, the “%Inh” value was 0%.
With `CCc1nc(-c2cccc(C)c2)c(-c2ccnc(NCc3ccccc3)c2)s1` the “%Inh” value was 0%.
In the case of `Nc1nccc(-c2c(-c3ccc(F)cc3)ncn2C2CCN(CC(F)(F)F)CC2)n1` [SB-236560], the “%Inh” value is reported as 0%.
With `CC(=O)Nc1ccc(COc2ccc(Nc3ccnc4cc(-c5ccccn5)ccc34)cc2)cc1.Cl` [GW440148] the “%Inh” value was 0%.
For `O=C(NCCCN1CCOCC1)c1cccc(Nc2nccc(Nc3ccc(Oc4ccccc4)cc3)n2)c1` [GW663929], the “%Inh” value was 0%.
For `COc1cc2c(cc1OCCN1CCN(C)CC1)ncc1c3ccc(C#N)cc3[nH]c21`, the “%Inh” value was 0%.
For `COc1ccc(Nc2ncc(C#N)c(Nc3ccccc3C(N)=O)n2)cc1N1CCN(C)CC1.Cl` [GSK1558669], the “%Inh” value was 100%.
`Cn1ccc2ncnc(Oc3ccc(NC(=O)Nc4ccncc4)c(Cl)c3)c21` was tested, and the “%Inh” value was 0%.
For `COc1cc2c(cc1OC[C@@H](O)CO)ncc1c3ccc(C#N)cc3[nH]c21`, the “%Inh” value was 0%.
`Cc1cn2c(=O)cc(N3CCOCC3)nc2n1Cc1cccc(Cl)c1Cl` [GSK2334006] was tested, and the “%Inh” value was 1%.
For `Cn1cc(-c2ccc3c(c2)CCN3C(=O)Cc2ccccc2Cl)c2c(N)ncnc21` [GSK2608885], the “%Inh” value was 10%.
`NS(=O)(=O)c1cccc(-c2ccc3nccc(-c4cccc(S(N)(=O)=O)c4)c3c2)c1` [GW867253] was tested, and the “%Inh” value was 0%.
`Cl.Oc1cccc(Nc2ccnc3cc(-c4ccncc4)ccc23)c1` [GW494601] was tested, and the “%Inh” value was 0%.
For `[2H]C([2H])(c1cccc(C(F)(F)F)c1C)n1ccn2c(=O)nc(N3CCOCC3)cc12` [GSK2336394], the “%Inh” value was 9%.
For `Cl.Nc1ncnc2occ(-c3ccc(NC(=O)Nc4cc(C(F)(F)F)ccc4F)cc3)c12` [SB-707548], the “%Inh” value was 3%.
With `O=C1NC(=O)C(N2CCc3ccccc32)=C1c1cccc(Cl)c1` [SB-408010] the “%Inh” value was 0%.
In the case of `C[C@@H](Oc1cc(-n2cnc3ccc(NC(=O)NC(C)(C)C)cc32)sc1C(N)=O)c1ccccc1Cl` [GSK346294], the “%Inh” value is reported as 18%.
In the case of `O=c1cc(N2CCOCC2)nc2n(Cc3cccc(Cl)c3Cl)c(C3CC3)nn12` [GSK2358994], the “%Inh” value is reported as 0%.
For `CSc1ccc(-c2cc3ncnc(SCC(=O)O)c3s2)cc1`, the “%Inh” value was 0%.
In the case of `c1ccc(-c2n[nH]cc2-c2ccnc3ccccc23)nc1` [GW271431], the “%Inh” value is reported as 13%.
For `Cl.Cl.Cl.Fc1ccc(-c2ncn(C3CCNCC3)c2-c2ccnc(Nc3ccccc3)n2)cc1` [SB-238039], the “%Inh” value was 14%.
`O=C(NCCNc1ccnc(Nc2ccc(F)cc2)n1)c1cc2ccccc2s1` [GSK1379874] was tested, and the “%Inh” value was 12%.
For `Fc1ccc(-c2ncn(CCCN3CCOCC3)c2-c2cccnc2)cc1` [SB-211743], the “%Inh” value was 0%.
In the case of `Cc1ccc(NC(=O)c2ccnc(N3CCN(C)CC3)c2)cc1-c1ccc(C(=O)NCC2CC2)cc1` [GW775604], the “%Inh” value is reported as 0%.
With `CN1c2ccc(CNc3ccc(F)cc3)cc2-c2c(cnn2C)S1(=O)=O` the “%Inh” value was 0%.
`CNc1ncnc2[nH]ncc12` [SKF-18355] was tested, and the “%Inh” value was 0%.
`COCCNC(=O)c1ccc(-c2cc(C(=O)NC3CC3)cc(F)c2C)cc1` [GW868318] was tested, and the “%Inh” value was 30%.
`CCc1ccnc(/C=C/c2n[nH]c3cc(Sc4ccccc4C(=O)NC)ccc23)c1` was tested, and the “%Inh” value was 0%.
With `CC(C)Oc1ccc2c(-c3ccnc(Nc4ccc(N5CCN(C)CC5)cc4)n3)cnn2n1` [GW696155] the “%Inh” value was 87%.
For `c1ccc(-c2cc(-c3c[nH]nc3-c3ccccn3)ccn2)cc1` [GW576604], the “%Inh” value was 0%.
In the case of `Fc1ccc(-c2ncn(CCCN3CCOCC3)c2-c2ccccn2)cc1` [SB-211742], the “%Inh” value is reported as 0%.

The compounds below were run on PAK1. Conditions: concentration: 1 μM, replicates: in singlicate; n = 1.
For `Cc1cccc(-c2nc(-c3ccc(S(C)(=O)=O)cc3)sc2-c2ccncc2)c1`, the “%Inh” value was 14%.
In the case of `Nc1nc(-c2ccc3c(N)n[nH]c3c2)cc(N2CCCC2)n1` [GSK2227430], the “%Inh” value is reported as 13%.
`NCC(NC(=O)c1cc(-c2cn[nH]c2)c(-c2ccnc3[nH]ccc23)s1)c1ccccc1.O=C(O)C(F)(F)F.O=C(O)C(F)(F)F` (centres unmarked) [GSK1325775] was tested, and the “%Inh” value was 19%.
`Cc1c(Cn2c(C)nn3c(=O)cc(N4CCOC(C)C4)nc23)cccc1C(F)(F)F` (centres unmarked) [GSK2344444] was tested, and the “%Inh” value was 0%.
`O=C(Nc1cccc(-c2nn3ncccc3c2-c2ccnc(Nc3cccc(C(F)(F)F)c3)n2)c1)c1c(F)cccc1F` [GSK299495] was tested, and the “%Inh” value was 0%.
With `N#Cc1c(N2CCOCC2)sc(-c2ccn[nH]2)c1-c1ccc(Cl)cc1` the “%Inh” value was 10%.
In the case of `CCc1nc(-c2cccc(C)c2)c(-c2ccnc(NCc3ccccc3)c2)s1`, the “%Inh” value is reported as 30%.
In the case of `Nc1nccc(-c2c(-c3ccc(F)cc3)ncn2C2CCN(CC(F)(F)F)CC2)n1` [SB-236560], the “%Inh” value is reported as 0%.
`CC(=O)Nc1ccc(COc2ccc(Nc3ccnc4cc(-c5ccccn5)ccc34)cc2)cc1.Cl` [GW440148] was tested, and the “%Inh” value was 15%.
`O=C(NCCCN1CCOCC1)c1cccc(Nc2nccc(Nc3ccc(Oc4ccccc4)cc3)n2)c1` [GW663929] was tested, and the “%Inh” value was 9%.
With `COc1cc2c(cc1OCCN1CCN(C)CC1)ncc1c3ccc(C#N)cc3[nH]c21` the “%Inh” value was 24%.
With `COc1ccc(Nc2ncc(C#N)c(Nc3ccccc3C(N)=O)n2)cc1N1CCN(C)CC1.Cl` [GSK1558669] the “%Inh” value was 91.2%.
In the case of `Cn1ccc2ncnc(Oc3ccc(NC(=O)Nc4ccncc4)c(Cl)c3)c21`, the “%Inh” value is reported as 16%.
For `COc1cc2c(cc1OC[C@@H](O)CO)ncc1c3ccc(C#N)cc3[nH]c21`, the “%Inh” value was 0%.
With `Cc1cn2c(=O)cc(N3CCOCC3)nc2n1Cc1cccc(Cl)c1Cl` [GSK2334006] the “%Inh” value was 12%.
`Cn1cc(-c2ccc3c(c2)CCN3C(=O)Cc2ccccc2Cl)c2c(N)ncnc21` [GSK2608885] was tested, and the “%Inh” value was 44%.
`NS(=O)(=O)c1cccc(-c2ccc3nccc(-c4cccc(S(N)(=O)=O)c4)c3c2)c1` [GW867253] was tested, and the “%Inh” value was 7%.
`Cl.Oc1cccc(Nc2ccnc3cc(-c4ccncc4)ccc23)c1` [GW494601] was tested, and the “%Inh” value was 0%.
`[2H]C([2H])(c1cccc(C(F)(F)F)c1C)n1ccn2c(=O)nc(N3CCOCC3)cc12` [GSK2336394] was tested, and the “%Inh” value was 0%.
For `Cl.Nc1ncnc2occ(-c3ccc(NC(=O)Nc4cc(C(F)(F)F)ccc4F)cc3)c12` [SB-707548], the “%Inh” value was 24%.
`O=C1NC(=O)C(N2CCc3ccccc32)=C1c1cccc(Cl)c1` [SB-408010] was tested, and the “%Inh” value was 9%.
For `C[C@@H](Oc1cc(-n2cnc3ccc(NC(=O)NC(C)(C)C)cc32)sc1C(N)=O)c1ccccc1Cl` [GSK346294], the “%Inh” value was 15%.
In the case of `O=c1cc(N2CCOCC2)nc2n(Cc3cccc(Cl)c3Cl)c(C3CC3)nn12` [GSK2358994], the “%Inh” value is reported as 16%.
With `CSc1ccc(-c2cc3ncnc(SCC(=O)O)c3s2)cc1` the “%Inh” value was 0%.
`c1ccc(-c2n[nH]cc2-c2ccnc3ccccc23)nc1` [GW271431] was tested, and the “%Inh” value was 16%.
With `O=C(NCCNc1ccnc(Nc2ccc(F)cc2)n1)c1cc2ccccc2s1` [GSK1379874] the “%Inh” value was 6%.
In the case of `Fc1ccc(-c2ncn(CCCN3CCOCC3)c2-c2cccnc2)cc1` [SB-211743], the “%Inh” value is reported as 15%.
For `Cc1ccc(NC(=O)c2ccnc(N3CCN(C)CC3)c2)cc1-c1ccc(C(=O)NCC2CC2)cc1` [GW775604], the “%Inh” value was 9%.
`CN1c2ccc(CNc3ccc(F)cc3)cc2-c2c(cnn2C)S1(=O)=O` was tested, and the “%Inh” value was 0%.
In the case of `CNc1ncnc2[nH]ncc12` [SKF-18355], the “%Inh” value is reported as 0%.
With `COCCNC(=O)c1ccc(-c2cc(C(=O)NC3CC3)cc(F)c2C)cc1` [GW868318] the “%Inh” value was 20%.
With `CCc1ccnc(/C=C/c2n[nH]c3cc(Sc4ccccc4C(=O)NC)ccc23)c1` the “%Inh” value was 0%.
With `CC(C)Oc1ccc2c(-c3ccnc(Nc4ccc(N5CCN(C)CC5)cc4)n3)cnn2n1` [GW696155] the “%Inh” value was 83%.
For `c1ccc(-c2cc(-c3c[nH]nc3-c3ccccn3)ccn2)cc1` [GW576604], the “%Inh” value was 16%.
In the case of `Fc1ccc(-c2ncn(CCCN3CCOCC3)c2-c2ccccn2)cc1` [SB-211742], the “%Inh” value is reported as 0%.
